Measured values taken from PubChem BioAssay (NCATS).
Values without a mark were called inactive. Calls follow the shape of the dose curve; as a rule, active = well fitted activation curve with a large enough effect; inconclusive = small, poorly fitted or top-dose-only effect; inactive = no such curve, though single readings can be large or run the other way.

target: Parathyroid hormone/parathyroid hormone-related peptide receptor (Homo sapiens) (UniProt Q03431); assay: qHTS for PTHR1 Agonists: Optimization Screen against the NCGC LOPAC library (AID 1347079); conditions: HEK293 GP2 PTHR1 GloSensor cAMP luminescence, 1 h; series mostly up to 57.1 µM; activation: at the top concentration; also: 0% is about no effect
Sequence (Q03431 whole entry, looked up): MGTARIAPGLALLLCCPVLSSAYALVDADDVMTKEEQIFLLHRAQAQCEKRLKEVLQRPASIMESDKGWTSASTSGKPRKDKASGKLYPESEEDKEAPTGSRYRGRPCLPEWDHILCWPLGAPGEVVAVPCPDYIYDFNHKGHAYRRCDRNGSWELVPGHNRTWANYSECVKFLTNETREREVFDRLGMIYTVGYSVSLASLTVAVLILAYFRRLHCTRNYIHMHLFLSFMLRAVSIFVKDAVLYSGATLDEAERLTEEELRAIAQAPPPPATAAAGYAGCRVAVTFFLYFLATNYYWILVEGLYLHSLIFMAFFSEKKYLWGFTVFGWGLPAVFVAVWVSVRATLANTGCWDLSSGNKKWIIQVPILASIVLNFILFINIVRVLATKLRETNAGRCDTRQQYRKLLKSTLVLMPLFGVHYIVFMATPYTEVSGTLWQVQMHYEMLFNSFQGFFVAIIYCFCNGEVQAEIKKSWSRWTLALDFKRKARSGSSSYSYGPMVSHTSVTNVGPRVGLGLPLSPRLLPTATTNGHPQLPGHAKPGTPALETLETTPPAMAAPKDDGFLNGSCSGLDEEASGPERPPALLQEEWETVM
How it was run: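 Signal increase flags agonism. GP2 cells, derived from HEK-293, express human PTHR1 and a GloSensor cAMP construct.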

Compound	activation
Cn1c(=O)c2[nH]c(-c3ccccc3)nc2n(C)c1=O	-20.4%
CCCn1c(=O)c2[nH]c(-c3ccc(OCC(=O)NCCN)cc3)nc2n(CCC)c1=O	16.7%
CN1CCc2cc(O)c(O)cc2C(c2ccccc2)C1 (stereo not given)	-1.4%
CC[C@@H](C)[C@H]1O[C@]2(CC[C@H]1C)C[C@@H]1C[C@@H](CC=C(C)[C@@H](O[C@H]3C[C@H](OC)[C@@H](O[C@H]4C[C@H](OC)[C@@H](O)[C@H](C)O4)[C@H](C)O3)[C@@H](C)C=CC=C3CO[C@@H]4[C@H](O)C(C)=C[C@@H](C(=O)O1)[C@]34O)O2	-17.4%
N#C/C(=C\c1c[nH]c2ccccc12)C(=O)c1ccc(O)c(O)c1	15%
Fc1cccc(/C=N/N=C/c2cccc(F)c2)c1	-43.9%
CC(C)(C)c1ccc(S(=O)(=O)/C=C/C#N)cc1	-61.9%
NC[C@@H]1O[C@H](C23CC4CC(CC(C4)C2)C3)Cc2c1ccc(O)c2O	-20.2%
O=Nc1ccc2oc(=O)ccc2c1	-3.4%
CN(C)c1ccc(/C=C2\C(=O)Nc3ccccc32)cc1	13.6%
CC(C)ON([C@@H](C(=O)NO)C(C)C)S(=O)(=O)c1ccc(-c2ccccc2)cc1	14.5%
CN(C)c1nc2c(Br)c(Br)c(Br)c(Br)c2[nH]1	29.7%
C[C@@H](NC(=O)/C(C#N)=C/c1ccc(O)c(O)c1)c1ccccc1	8.59%
COc1ccccc1N1CCN(CCCCNS(=O)(=O)c2cccc3c(N(C)C)cccc23)CC1	39.1%
CN1C2CC(OC(=O)[C@H](CO)c3ccccc3)CC1C1OC12 (stereo not given in full)	-9.11%
N#C/C(=C\c1ccc(-c2cc(Cl)ccc2Cl)o1)C(=O)Nc1cccc2ncccc12	-16.8%
N=C(N)SCCc1ccc(CCSC(=N)N)cc1	-28.6%
COc1cccc(OC)c1OCCNCC1COc2ccccc2O1 (stereo not given)	10.9%

Compound	activation
COC1=C(OC)C(=O)c2ccccc2C1=O	-3.53%
CCCCCCCCCCCCCCCCCCNC(=O)OCC(COP(=O)([O-])OCC[n+]1ccsc1)OC (stereo not given)	4.14%
O=C(O)CCCC[C@@H]1CCSS1	29.7%
CC(=O)/C=C1\C(=O)N(C)c2ccccc21	-29.1%
C[N+](C)(C)CC(=O)[O-]	-0.218%
O=C(/C=C/c1ccc(O)cc1)c1ccc(O)cc1O	-4.71%
N#C/C(=C\c1ccc(O)c(O)c1)C(=O)NCCCc1ccccc1	40.3%
Oc1ccccc1O	3.49%
N.N.N.N.N.N.N.N.N.N.N.N.N.N.O.O.[Ru+4].[Ru+5].[Ru+5]	9.77%
c1ccc(-c2ccccn2)nc1	-29.7%
NCCCCC(=O)O	3.01%
N#C/C(=C\c1ccc(O)c(O)c1)C(=O)c1ccc(O)c(O)c1	-1%
CCCCCCCCCCCCCCCCCC(=O)NCC(COP(=O)([O-])OCC[N+](C)(C)C)OCC (stereo not given)	-11.9%
CSc1ccccc1N1CCN(CCCCCC(=O)NC2CCCc3ccccc32)CC1 (stereo not given)	16.3%
N[C@@H](CC(=O)O)C(=O)O	-33.1%
Nc1ncnc2c1c(I)cn2[C@@H]1C[C@H](N)[C@@H](O)[C@H]1O	5.71%
O=C(O)[C@@H]1C[C@H](C(=O)O)N1	20.1%
